This passage reports z-score and composite z-score results from PubChem BioAssay.

A short description of experiment [1]: HepG2 liver cancer cell viability effects, profiling panel, resazurin fluorescence, 24 h, PK04 Diversity Set (AID 1172). Note: test concentration not given here. Particulars: higher = more signal.
Experiment [2] can be described thus: basal S. cerevisiae growth modulation, no modifier, primary screen, OD600, strain BY4716, 24 h, basal condition (AID 1173). As to conditions: OD600, 24 h, higher = more signal, called active from +8 up or from −8 down.
A short description of experiment [3]: MM1S myeloma cell viability, profiling panel, resazurin fluorescence, basal, 24 h, PK04 Diversity Set (AID 1174).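 Note: MM1S multiple myeloma cell line; test concentration not given here.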 As to conditions: higher = more signal, called active from +8 up or from −8 down. (In general: Resazurin is reduced to fluorescent resorufin, in cell work by metabolically active cells.)
Experiment [4] addresses Dihydroorotate dehydrogenase (quinone), mitochondrial (Plasmodium falciparum (isolate 3D7)) (UniProt Q08210). Briefly: PfDHODH enzyme inhibitors, primary screen, biochemical, C-terminal His tag, absorbance 600 nm (AID 1175).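 Note: recombinant parasite enzyme with a five histidine tag at its C terminus; test concentration not given here.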 As to conditions: DCIP absorbance 600 nm, higher = more signal, called active from +8 up or from −8 down.
A short description of experiment [5]: P. aeruginosa biofilm formation inhibitors, primary screen, strain PAO1, LB-PBS medium, absorbance 600 nm (AID 1176). Note: test concentration not given here. Particulars: P. aeruginosa PAO1 growth/biofilm, A600, 12 h; higher = more signal.
Experiment [6] in a line: S. cerevisiae RM11-1a growth modifiers, primary screen, strain RM11-1a, OD600, basal, 24 h (AID 1177).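 Note: cultures grown under basal conditions with no added stressor; test concentration not given here.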 As to conditions: OD600, 24 h, higher = more signal, called active from +8 up or from −8 down.
The nature of experiment [7]: E. coli acrAB mutant growth effects, primary screen, E. coli filamentation inducers, strain DRC39, OD650, 24 h (AID 1178).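 Note: growth measured as culture turbidity by optical density at 650 nm; test concentration not given here.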 As to conditions: higher = more signal, called active from +8 up or from −8 down.
Experiment [8] can be described thus: E. coli acrAB mutant growth effects, primary screen, E. coli filamentation inducers, strain DRC39, OD650, 48 h (AID 1179).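 Note: screen aims at cell division blockers that make cells filament.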 Particulars: E. coli DRC39 delta-acrAB growth, higher = more signal, called active from +8 up or from −8 down.
Experiment [9] is described as follows: RPMI8226 myeloma cell viability, profiling panel, resazurin fluorescence, basal, 24 h, PK04 Diversity Set (AID 1180).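 Note: RPMI8826 multiple myeloma cell line at 5000 cells per well; test concentration not given here.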 As to conditions: higher = more signal.
Experiment [10] has as its target E3 ubiquitin-protein ligase XIAP (Homo sapiens) (UniProt P98170). Briefly: XIAP binders, primary screen, biophysical, small-molecule microarray, fluorescence 635 nm (AID 1181).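 Note: score merges 667 nm emission and signal to noise over triplicate slides.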 As to conditions: small-molecule microarray binding, higher = more signal.

Active and inactive are the calls of the source. Unless noted, the rule behind the calls is not given here.

Sequence of Dihydroorotate dehydrogenase (quinone), mitochondrial (Plasmodium falciparum (isolate 3D7)) (Q08210 whole entry, looked up): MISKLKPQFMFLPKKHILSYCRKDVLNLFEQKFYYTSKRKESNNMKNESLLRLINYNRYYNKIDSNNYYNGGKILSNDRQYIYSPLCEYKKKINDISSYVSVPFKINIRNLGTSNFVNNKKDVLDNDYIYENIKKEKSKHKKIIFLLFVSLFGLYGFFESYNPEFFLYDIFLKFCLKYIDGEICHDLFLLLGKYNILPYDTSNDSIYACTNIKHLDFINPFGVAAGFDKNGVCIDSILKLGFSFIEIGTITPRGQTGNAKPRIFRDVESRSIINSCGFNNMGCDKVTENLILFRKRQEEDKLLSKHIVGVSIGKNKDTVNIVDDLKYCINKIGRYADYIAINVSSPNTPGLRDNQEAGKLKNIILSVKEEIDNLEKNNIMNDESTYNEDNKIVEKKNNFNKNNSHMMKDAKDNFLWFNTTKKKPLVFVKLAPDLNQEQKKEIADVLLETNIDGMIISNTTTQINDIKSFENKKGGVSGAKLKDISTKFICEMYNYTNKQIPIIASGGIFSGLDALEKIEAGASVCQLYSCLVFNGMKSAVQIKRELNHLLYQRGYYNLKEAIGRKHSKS
Sequence of E3 ubiquitin-protein ligase XIAP (Homo sapiens) (P98170 whole entry, looked up): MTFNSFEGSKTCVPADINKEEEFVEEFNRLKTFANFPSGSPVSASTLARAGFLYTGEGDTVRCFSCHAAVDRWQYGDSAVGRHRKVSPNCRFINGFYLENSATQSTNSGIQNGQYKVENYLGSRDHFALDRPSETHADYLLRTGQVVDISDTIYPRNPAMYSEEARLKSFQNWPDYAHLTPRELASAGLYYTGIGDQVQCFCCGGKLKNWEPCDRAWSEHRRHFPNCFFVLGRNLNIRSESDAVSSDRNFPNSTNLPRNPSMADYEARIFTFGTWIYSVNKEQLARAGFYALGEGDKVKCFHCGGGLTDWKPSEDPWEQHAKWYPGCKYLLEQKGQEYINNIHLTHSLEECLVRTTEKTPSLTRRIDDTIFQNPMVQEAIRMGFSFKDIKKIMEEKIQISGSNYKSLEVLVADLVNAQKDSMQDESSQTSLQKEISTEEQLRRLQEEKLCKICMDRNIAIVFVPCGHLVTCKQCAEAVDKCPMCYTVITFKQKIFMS

`C=CCNC(=O)[C@H]1[C@@H]2C(=O)O[C@@H](c3ccccc3)[C@@H](c3ccccc3)N2[C@@H](c2ccc(OCCO)cc2)[C@]12C(=O)N(C(=O)OCCOC)c1ccc(C#CCNC(N)=O)cc12`: the z-score in experiment [1] was 0.263; in [2] it was 1.88 (inactive); in [3], 0.31 (inactive); in experiment [5] it was 1.45 (inactive); in experiment [6] it was 3.01 (inactive); in experiment [7] it was 1.45 (inactive). In addition, the figures for the z-score in experiment [8] and in experiment [9] were 1.24 (inactive) and 1.09, respectively. In addition, the composite z-score is -0.193 (inactive) in [4] and 0.0313 in experiment [10].

For `CO[C@H]1O[C@H](CO)[C@@H](OC(=O)Nc2cccc(F)c2)[C@H](OC(=O)c2cc3ccccc3[nH]2)[C@H]1OC(=O)c1cc2ccccc2[nH]1`, the z-score is -2.49 in [1]; -0.21 (inactive) in experiment [2]; -2.63 (inactive) in [3]; 1.1 (inactive) in experiment [5]; -0.67 (inactive) in experiment [6]; 0.181 (inactive) in experiment [7]. Also, the figures for the z-score in [8] and in [9] were 1.02 (inactive) and -2.46, respectively. Besides, the composite z-score was -0.603 (inactive) in [4] and 0.331 in experiment [10].

On to `[N-]=[N+]=Nc1ccccc1C[C@]1(C(=O)N2CCCCC2)N=C(c2ccc(OCCCO)cc2)O[C@H]1c1ccccc1`, for which the z-score in experiment [1] is -0.256; in [2] it was -1.04 (inactive); in experiment [3], -2.4 (inactive); in experiment [5], 0.522 (inactive); in experiment [6], 0.864 (inactive); in experiment [7] it was 0.463 (inactive). Further, the figures for the z-score in experiment [8] and in [9] were 0.647 (inactive) and -2.06, respectively. Further, the composite z-score in experiment [4] is -0.343 (inactive); in experiment [10] it was -0.102.

Consider `COC(=O)[C@]1(Cc2ccccc2N=[N+]=[N-])N=C(c2ccc(OCCCO)cc2)O[C@@H]1c1ccccc1CN=[N+]=[N-]`, for which the z-score was -4.43 in [1]; 1.24 (inactive) in [2]; -8.15 (active) in experiment [3]; 1.16 (inactive) in experiment [5]; 1.94 (inactive) in experiment [6]; -0.307 (inactive) in experiment [7]. Further, the z-score was -0.609 (inactive) in experiment [8] and -7.07 in experiment [9]. Besides, the figures for the composite z-score in [4] and in experiment [10] were 1.71 (inactive) and -0.0277, respectively.

For `O=C(CS)NCCCCCCNC(=O)[C@H]1C[C@H]2C(=O)NCC(=O)N2[C@H]1c1cccc(OCCO)c1`, the z-score in [1] is -0.39; in [2], -0.462 (inactive); in experiment [3], -0.0674 (inactive); in experiment [5], 0.339 (inactive); in experiment [6] it was 0.0796 (inactive); in experiment [7], 0.469 (inactive). Besides, the z-score is -0.814 (inactive) in experiment [8] and -0.348 in experiment [9]. For the same compound, the composite z-score in [4] is -0.59 (inactive); in experiment [10] it was 0.0269.

With `[N-]=[N+]=Nc1ccccc1C[C@@]1(C(=O)NCC(O)CO)N=C(c2ccc(OCCCO)cc2)O[C@@H]1c1ccccc1N=[N+]=[N-]` (stereo not given in full), the z-score was -2.15 in experiment [1]; -1.75 (inactive) in [2]; -2.42 (inactive) in experiment [3]; 0.122 (inactive) in experiment [5]; 0.629 (inactive) in experiment [6]; 0.2 (inactive) in experiment [7]. Moreover, the values for the z-score in experiment [8] and in experiment [9] were -0.456 (inactive) and -2.25, respectively. The composite z-score in experiment [4] is 0.791 (inactive); in [10], 0.0651.

As for `CC(C)(C)OC(=O)CC[C@]1(C(N)=O)N=C(c2ccc(OCCCO)cc2)O[C@H]1c1ccccc1N=[N+]=[N-]`, the z-score in [1] is 0.551; in [2], 0.0323 (inactive); in [3], -0.446 (inactive); in [5] it was -0.0279 (inactive); in [6], 0.979 (inactive); in experiment [7] it was 0.0489 (inactive). Besides, the z-score is 1.12 (inactive) in [8] and 0.596 in experiment [9]. Also, the composite z-score is 0.982 (inactive) in experiment [4] and 0.333 in [10].

For `C=C[C@@H](CO)NS(=O)(=O)c1ccc(Br)cc1`, the z-score in experiment [1] is 1.4; in experiment [2], -2.03 (inactive); in [3], 1.16 (inactive); in experiment [5] it was 0.193 (inactive); in experiment [6] it was -2.19 (inactive); in [7] it was 1.43 (inactive). The z-score was 1.16 (inactive) in [8] and 0.867 in [9]. For the same compound, the results for the composite z-score in experiment [4] and in [10] were -1.37 (inactive) and -0.215, respectively.

Regarding `COCCCNC(=O)[C@@]1(c2ccc([N+](=O)[O-])cc2)CC(=O)N(C2CCCCC2)[C@@H]1c1ccc(CO)cc1I`, the z-score in [1] is 0.545; in experiment [2] it was -0.24 (inactive); in experiment [3], 0.678 (inactive); in experiment [5], 0.966 (inactive); in [6], -0.251 (inactive); in experiment [7] it was 0.0675 (inactive). The figures for the z-score in experiment [8] and in experiment [9] were -0.279 (inactive) and 1.16, respectively. Also, the composite z-score in experiment [4] is 0.219 (inactive); in experiment [10], 0.0449.

Regarding `O=C1OC[C@@H](c2ccccc2)n2cc(/C=C/c3ccccc3)cc21`, the z-score in experiment [1] was -0.295; in experiment [2], -2.5 (inactive); in experiment [3], 0.539 (inactive); in experiment [5], -0.353 (inactive); in experiment [6] it was 0.561 (inactive); in experiment [7] it was -0.0891 (inactive). Moreover, the z-score in experiment [8] is -0.733 (inactive); in experiment [9], -0.302. Moreover, the composite z-score in experiment [4] was -2.31 (inactive); in experiment [10], -0.286.

For `O=C(NC1CC1)[C@@H]1c2ccccc2C(=O)N(C2CCCCC2)[C@H]1c1ccc(CO)cc1`, the z-score is -0.358 in [1]; 0.678 (inactive) in experiment [2]; -1.27 (inactive) in experiment [3]; 0.292 (inactive) in experiment [5]; -0.456 (inactive) in experiment [6]; -0.185 (inactive) in experiment [7]. Moreover, the z-score in experiment [8] was 0.138 (inactive); in experiment [9], -0.166. Also, the composite z-score in experiment [4] was -0.245 (inactive); in experiment [10], -0.323.
